This passage reports max activity results from PubChem BioAssay AID743446 (Broad Institute, 2014).

Measured potencies and affinities stand elsewhere. Values without a mark were called inactive. How the calls were made is not given here.

The assay in a line: viability loss in HEK293 cells – cell-based, plate reader, cherry-picked samples, cytotoxicity control, dose response (AID 743446). The settings on record: active compounds read low; at 26 µM unless noted.
On to `COc1ccc(OCC(=O)Nc2nccs2)cc1`, for which the max activity was 15.2% [at 1.6 µM].

Regarding `C[C@H](CO)N1C[C@H](C)[C@@H](CN(C)C(=O)Nc2ccc3c(c2)OCO3)Oc2c(cccc2N(C)C)C1=O`, the max activity is -7.24% [at 0.8 µM].

Take `CN(C)S(=O)(=O)c1cccc(NC(=O)COc2ccccc2C(=O)Nc2ccccc2)c1`: the max activity was -34.1%.

On to `CC(C)CCNC(=O)C(c1ccc(O)cc1)N(Cc1cccs1)C(=O)C1COc2ccccc2O1` (centres undefined), for which the max activity is -16.3%.

As to `C[C@@H]1CN([C@@H](C)CO)C(=O)c2cc(NS(C)(=O)=O)ccc2O[C@@H](C)CCCCO[C@@H]1CN(C)Cc1ccc(C(F)(F)F)cc1`, the max activity was -12.9% [at 0.1 µM].

`COCCCNc1ccn2nc(-c3ccccc3)cc2n1`: the max activity was 42.6% [at 12 µM].

Regarding `COc1cccc(-c2cc(C(=O)Nc3cccc(O)c3)no2)c1`, the max activity is -7.14%.

As to `Cc1cnc(NC(=O)c2sc3ccccc3c2Cl)s1`, the max activity is 35.5% [at 6 µM].

For `CCCCCc1ccc(-c2ccc(C(=O)O)cc2)nc1`, the max activity was 34.4% [at 0.8 µM].

Take `COc1ccc2oc(-c3ccccc3)cc(=O)c2c1`: the max activity was -14.7% [at 12 µM].

In the case of `C[C@@H]1CN([C@H](C)CO)C(=O)c2c(c3ccccc3n2C)-c2ccccc2CO[C@@H]1CN(C)S(=O)(=O)c1ccc(C(F)(F)F)cc1`, the max activity is -8.56%.

As for `C[C@H](CO)N1C[C@H](C)[C@H](CN(C)S(=O)(=O)c2ccc(C(F)(F)F)cc2)OCc2ccccc2-c2c(n(C)c3ccccc23)C1=O`, the max activity is -10.7% [at 1.6 µM].

`CCC(=O)N(C)C[C@H]1Oc2cc(C#CCC(C)C)ccc2S(=O)(=O)N([C@H](C)CO)C[C@@H]1C`: the max activity was 21.8% [at 0.05 µM].

For `Cc1nc2c(OCCC3CCCCC3)cccn2c1N(C)C(=O)CCC1CCCC1`, the max activity was -22.5% [at 6 µM].

With `O=C(O)c1ccc(N/N=C/c2c[nH]c3ccccc23)cc1`, the max activity was 10.4% [at 3 µM].

With `Cc1ccccc1C(=O)Nc1nnc(-c2ccco2)s1`, the max activity is -13.7% [at 12 µM].

As for `CC1(c2ccccc2Cl)NC(=O)N(CC(=O)N2CCc3ccccc32)C1=O` (centres undefined), the max activity is 40.9%.

As for `O=C(O)c1cccc(N/N=C/c2cccs2)c1`, the max activity was 58.2% [at 6 µM].

In the case of `N#C[C@@H]1[C@H](c2ccc(C#Cc3ccccc3F)cc2)[C@@H](CO)N1C(=O)C1CCCC1`, the max activity is -15.6%.

For `Cc1cc(Cl)ccc1OCCCC(=O)Nc1cc(S(=O)(=O)N2CCOCC2)ccc1N1CCOCC1`, the max activity was -21.8% [at 0.1 µM].

On to `COc1ccc(C(=O)Nc2nnc(SCC(=O)NCc3ccco3)s2)c(OC)c1`, for which the max activity is 15%.

On to `Cc1ccc(S(=O)(=O)Nc2ccc3c(c2)C(=O)N([C@H](C)CO)C[C@@H](C)[C@H](CN(C)S(=O)(=O)c2cccs2)OCCCC[C@@H](C)O3)cc1`, for which the max activity is -17.3% [at 12 µM].

`O=C(Nc1nc2ccccc2[nH]1)c1ccc(Cl)cc1`: the max activity was 71.5% [at 0.8 µM].

`Cc1ccc(-c2nc(-c3ccncc3)no2)c(Cl)c1`: the max activity is 10% [at 1.6 µM].

On to `C[C@H](CO)N1C[C@H](C)[C@H](CN(C)C(=O)Nc2ccccc2)OCCCC[C@H](C)Oc2ccc(NC(=O)Nc3ccc4c(c3)OCO4)cc2C1=O`, for which the max activity was 50.9% [at 0.195 µM].

For `O=C1CC(c2ccc3c(c2)OCO3)Sc2nc3ccccc3n21` (centres undefined), the max activity is -8.84% [at 0.38 µM].

For `O=C(Nc1cccc(C(=O)O)c1)Nc1ccc2c(c1)OCO2`, the max activity was -18.7% [at 0.195 µM].

Consider `CC(=O)Nc1ccc(S(=O)(=O)c2ccnc3cc(Cl)ccc23)cc1`, for which the max activity was -26.3% [at 12 µM].

For the compound `COc1ccccc1CN(C)C[C@@H]1OCc2cnnn2CCCC(=O)N([C@H](C)CO)C[C@H]1C`, the max activity was 11% [at 0.38 µM].

As for `Cc1ccc(NC(=O)c2ncn(CC(=O)N3CCN(c4ccccn4)CC3)n2)cc1C`, the max activity is -13.4% [at 0.195 µM].

On to `Cc1ccc(S(=O)(=O)N2CCCc3nc(-c4ccc(F)cc4)ccc32)cc1`, for which the max activity was 43.2% [at 12 µM].

As for `N#Cc1cccc(-c2ccc([C@@H]3[C@H](CO)N4CCCCN(C(=O)Nc5cccc(F)c5)C[C@@H]34)cc2)c1`, the max activity is 4.74% [at 12 µM].

As to `COc1ccc(C(=O)Nc2ccc3ccccc3c2)cc1`, the max activity was 26.8% [at 0.8 µM].

With `COc1ccccc1C=NNC(=O)c1ccncc1`, the max activity was 20.7%.

Regarding `CCc1nnc(NC(=O)CSc2nnc3ncccn23)s1`, the max activity is 33.7%.

With `Cc1cc(C(=O)Nc2ccc(N3CCCCC3)cc2)no1`, the max activity is 16% [at 0.195 µM].

For `Cc1noc(C)c1S(=O)(=O)Nc1cccc2c1O[C@H](CN(C)C(=O)Nc1ccc(F)cc1)[C@H](C)CN([C@H](C)CO)C2=O`, the max activity is -6.26%.

`CSc1nnc(NC(=O)c2ccc3c(c2)OCO3)s1`: the max activity is -9.38% [at 12 µM].

For `c1nc(CCO[C@H]2CCCCO2)cc2cc3c(cc12)OCO3`, the max activity was 9.43%.
